Test results from ChEMBL document CHEMBL3433997, “St. Jude Leishmania screening dataset” (2016).

Columns and labels:
Assay type in all cases: functional
[1] = biological target: Solute carrier family 2, facilitated glucose transporter member 1 (Homo sapiens) (UniProt P11166); assay: ST_JUDE_LEISH: Cytotoxicity at 2uM final concentration against transgenic Leishmania Mexicana promastigotes LmGLUT1 that are glucose transport deficient and complemented with the human glucose transporter GLUT1. Activity is measured by DNA content using SYBR green in vitro
[2] = biological target: Hexose transporter 1 (Plasmodium falciparum) (UniProt O97467); assay: ST_JUDE_LEISH: Cytotoxicity at 2uM final concentration against transgenic Leishmania Mexicana promastigotes LmPfHT that are glucose transport deficient and complemented with the Plasmodium falciparum hexose transporter. Activity is measured by DNA content using SYBR green in vitro
[3] = biological target: Glucose transporter (Leishmania mexicana) (UniProt O61059); assay: ST_JUDE_LEISH: Cytotoxicity at 2uM final concentration against transgenic Leishmania Mexicana promastigotes LmGT2 that are glucose transport deficient and complemented with the L. Mexicana glucose transporter 2. Activity is measured by DNA content using SYBR green in vitro

Chain of Solute carrier family 2, facilitated glucose transporter member 1 (Homo sapiens) (P11166 whole entry): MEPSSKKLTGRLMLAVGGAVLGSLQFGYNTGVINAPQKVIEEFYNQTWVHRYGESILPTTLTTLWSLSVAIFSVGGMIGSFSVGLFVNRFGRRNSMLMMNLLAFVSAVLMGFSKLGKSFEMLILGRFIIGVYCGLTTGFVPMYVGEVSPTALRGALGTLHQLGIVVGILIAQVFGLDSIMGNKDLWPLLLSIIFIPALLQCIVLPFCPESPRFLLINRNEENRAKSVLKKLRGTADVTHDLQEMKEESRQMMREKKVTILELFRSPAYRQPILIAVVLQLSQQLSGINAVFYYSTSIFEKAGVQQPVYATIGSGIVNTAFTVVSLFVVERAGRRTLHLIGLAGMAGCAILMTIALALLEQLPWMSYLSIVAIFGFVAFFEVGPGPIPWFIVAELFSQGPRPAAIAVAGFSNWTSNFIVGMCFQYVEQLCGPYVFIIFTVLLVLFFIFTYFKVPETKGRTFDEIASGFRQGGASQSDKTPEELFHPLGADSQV

Row | Structure (SMILES) | inhibition [1] | inhibition [2] | inhibition [3]
1 | O=[N+]([O-])c1ccc(/C=N/O)nc1 | 88.1% | 91.2% | 84.6%
2 | COc1cc(NC(=O)/C=C/c2ccccc2OC(F)(F)F)cc(OCCN2CCC(O)(c3ccccc3)CC2)c1 | 7.57% | 5.55% | 5.81%
3 | CCN(CC)CCNc1ccnc2[nH]c3ccc(Cl)cc3c12 | 1.19% | -0.21% | -0.03%
4 | CN1CCN(CCCN(Cc2cccc(-c3ccc(CNCCc4ccccc4)cc3)c2)C(=O)Nc2ccccc2)CC1 | 2.48% | 7.14% | 1.35%
5 | c1cc(-c2ccc(CNC3CC3)cc2)cc(-c2nc3ccccc3[nH]2)c1 | 4.18% | 1.98% | 0.68%
6 | COc1ccc2nccc(N3CCC(NCCNS(=O)(=O)c4ccc5c(c4)NC(=O)CS5)C3)c2n1 (configuration not stated) | -1.11% | -1.18% | -2.22%
7 | CC[C@H](NC(=O)c1ccc(NC(=O)OC(C)(C)C)cc1)C(=O)N[C@@H](CO)C(=O)NCCCCc1ccccc1 | 1.96% | 1.3% | -0.11%
8 | CN(Cc1cccc(C#N)c1)C1CCN(c2cc(NC(=O)c3ccc(F)cc3)ccn2)CC1 | 3.29% | 2.12% | 4.06%
9 | COc1ccccc1C1CN(Cc2coc3ccccc3c2=O)Cc2ccccc2O1 (configuration not stated) | 0.38% | 0.56% | 0.45%
10 | COc1ccc(S(=O)(=O)NC2CCN(c3ccc(C(F)(F)F)cc3NC(=O)OCC(C)C)CC2)cc1 | 0.36% | 1.75% | 2.43%
11 | c1ccc(CNCc2cccc(-c3ccc(-c4nc5ccccc5[nH]4)cc3)c2)cc1 | 6.45% | 4.96% | 7.51%
12 | Cc1ccc(CCNCC(O)c2cccc(C(F)(F)F)c2)cc1 (configuration not stated) | 0.25% | 1.08% | 1.78%
13 | Cc1[nH]c2ccccc2c(=O)c1Br | 5.04% | 5.06% | -5.87%
14 | CC(=O)C=C1CC(=O)N(C[C@@H](O)[C@H]2O[C@@H]3OC(C)(C)O[C@@H]3[C@H]2O)c2ccccc2N1 | 2.82% | 3.82% | 2.35%
15 | CCCOC(=O)C1=C(C)NC2=C(C(=O)CC(c3ccc(OC)c(OC)c3)C2)C1c1cccc(O)c1 (configuration not stated) | 8.78% | 9.73% | 8.46%
16 | O=C(Nc1cccc(-c2cccc(-c3nc4ccccc4[nH]3)c2)c1)Nc1ccc(Cl)c(Cl)c1 | 6.2% | 6.7% | 7.6%
17 | CCCc1cc(C(C)=O)ccc1OCCCON1C(=N)N=C(N)NC1(C)C | 22.1% | 29.3% | 20.5%
18 | CC(O)c1cccc(-c2ccc(Nc3ccnc4cc(-c5nccs5)ccc34)cc2)c1 (configuration not stated) | 4.55% | 4.09% | 4.15%
19 | CN1CCN(c2ccnc3ccc(NC(=O)Nc4ccc(-c5ccncc5)c5ccccc45)cc23)CC1 | 3.36% | 0.39% | 5.81%
20 | O=C(Nc1cc(Cl)ccc1O)c1cc(-c2ccccc2O)no1 | -2.41% | -2.61% | -2.64%
21 | OC(CNCc1ccccc1Oc1ccccc1)c1cc(Br)cs1 (configuration not stated) | 4.37% | 3.03% | 3.26%
22 | N#Cc1ccc(-c2ccc(C(=O)NCCCCN3CCC(c4ccc5c(c4OCC(N)=O)CCCC5)CC3)cc2)cc1 | 1.23% | 0.2% | 1.1%
23 | CN1CCC(NCc2ccc(-c3cccc(S(=O)(=O)NCCc4ccccn4)c3)cc2)CC1 | 0.27% | -0.63% | 1.83%

Row | Structure (SMILES) | inhibition [1] | inhibition [2] | inhibition [3]
24 | CCOC(=O)c1cnc2cc(N3CCCC3)c(Cl)cc2c1OCC | 1.28% | -0.81% | 0.52%
25 | COc1nc2c(CCN3CCC(NCc4ccc5c(c4)NCCO5)CC3)c(Cl)cnc2cc1F | 14.1% | 9.24% | 2.35%
26 | CC(C)CC(NC(=O)c1ccc(F)cc1)C(=O)N[C@H](/C=N/N1CCNC1=O)CC(C)C (some centres not stated) | 3.16% | 4.41% | 3.66%
27 | CC(C)N1CCC(N(Cc2ccc(-c3ccc(C(F)(F)F)cc3)cc2)C(=O)Cn2c(CCc3cccc(F)c3F)nc(=O)c3cccnc32)CC1 | 2.74% | 1.97% | 0.94%
28 | COc1ccc(C(=O)Nc2cc(Cl)c3c(c2)C2CCCN2CC3)cc1C(F)(F)F (configuration not stated) | 3.22% | 2.02% | -1.06%
29 | c1ccc(-c2cc(NCCCCCCCCNc3cc(-c4ccccc4)nc4ccccc34)c3ccccc3n2)cc1 | 105% | 104% | 83.4%
30 | O=C(NCCCCCN1CCC(c2c[nH]c3ccccc23)CC1)Nc1ccc(I)cc1 | 11% | 5.79% | 9.45%
31 | NC(=O)c1cc(-c2ccccc2)cc2c(C3CCC(NCc4ccccc4)C3)c[nH]c12 (configuration not stated) | 0.91% | 1.64% | 0.8%
32 | CCCCCCCCNCC(O)c1cc(-c2ccc(Cl)cc2)nc2cc(C)ccc12 (configuration not stated) | 3.01% | -0.38% | -1.09%
33 | CN1c2ccc([N+](=O)[O-])cc2C(C)(C)C12C=Cc1cc(Br)cc([N+](=O)[O-])c1O2 (configuration not stated) | 2.03% | -0.39% | -0.71%
34 | Cc1nc(C)c(CC(=O)Nc2cccc(-c3cccc(-c4nc5cccc(C)c5[nH]4)c3)c2)s1 | -1.73% | -0.36% | -0.58%
35 | COc1ccc2nccc([C@@H](O)CN3CCC(NCc4ccc5c(c4)OCCO5)CC3)c2c1 | 6.76% | 5.93% | 0.41%
36 | Cc1c2ccc(N(C)c3ccnc(Nc4ccc5c(c4)nc(NC(C)C)n5C)n3)cc2nn1C | 0.46% | 1.01% | -1.42%
37 | Cc1ccccc1N1CCN(c2ccc(C(=O)Nc3ccccc3)cc2)CC1 | -0.27% | 0.69% | 1.33%
38 | O=C(/C=C/c1ccc(Cl)c(Cl)c1)NCCCCCN1CCC(C(=O)Nc2ccc(F)c(Cl)c2)CC1 | 4.66% | 1.87% | 1.53%
39 | O=C1COc2cc(Cl)c(CNC3CCN(CCc4ccnc5c(F)cc(F)cc45)CC3)nc2N1 | 2.1% | 2.94% | 1.57%
40 | O=C(Nc1ccccc1)N(Cc1ccccc1-c1cccc(CNCCc2ccccc2)c1)C1CCN(Cc2ccccc2)CC1 | -1.02% | 0.26% | -0.84%
41 | COc1ccc2nccc([C@@H](O)CN3CCC(NCc4ccc5c(c4)NC(=O)CS5)CC3)c2c1 | 1.65% | 4.15% | -0.16%
42 | COc1ccc(NC(=O)/C=C/c2ccc(Cl)c(C(F)(F)F)c2)cc1OCCN(C(C)C)C(C)C | 11.7% | 8.04% | 5.51%
43 | Nc1nc(N)c2c(ccc3c2ccn3Cc2ccccn2)n1 | 86.5% | 92% | 78%
44 | CC(=O)Nc1ccc(OCCN(CC(C)C)c2ccc(C(F)(F)F)c(C#N)c2)c(Cl)c1 | 6.51% | 10.4% | 8.7%
45 | O=[N+]([O-])c1cccc(/C=N/Nc2ccnc3cc(F)ccc23)c1 | 1.98% | 2.39% | 1.01%
46 | CCNc1cc(C(=O)N[C@@H](Cc2ccccc2)[C@H](O)CNCc2cc(C#N)ccc2OC)cc(N2CCCC2=O)c1 | 9.4% | 9.23% | 9.67%

Row | Structure (SMILES) | inhibition [1] | inhibition [2] | inhibition [3]
47 | O=C(Nc1cccc(-c2ccc(-c3nc4cc(F)ccc4[nH]3)cc2)c1)c1ccncc1 | 4.46% | 2.3% | 2.96%
48 | CNC(=O)Cc1ccc(C(=O)Nc2cccc(-c3cccc(-c4nc5cccc(C)c5[nH]4)c3)c2)cc1 | -2.05% | -0.87% | -1.69%
49 | N#CCCN1CCN(Cc2cccc(-c3ccc(-c4nc5cc(F)ccc5[nH]4)cc3)c2)CC1 | 4.34% | 0.68% | 3.71%
50 | CCCCCCc1cnc2nc(N)nc(N)c2c1C | 10.8% | 10% | 10.3%
51 | O=C(NCc1ccc(C(=O)NCc2cccc3ccccc23)cc1)c1ccc(O)c(-c2ccc(Cl)c(Cl)c2)c1 | 0.64% | 2.17% | 0.96%
52 | COc1ccc2nccc([C@@H](O)CN3CCC(c4cc(-c5ccc(Cl)cc5)[nH]n4)CC3)c2n1 | 64.9% | 78.2% | 81.2%
53 | CCN(CC)/C(=N\CCCCCC/N=C(\NC(=N)c1ccc(Cl)cc1)N(CC)CC)NC(=N)c1ccc(Cl)cc1 | 1.79% | 2.4% | 2.59%
54 | CC(C)(CNCc1cccc(Oc2ccccc2)c1)c1nc(-c2ccnc(N)n2)c(-c2ccc(Cl)c(O)c2)[nH]1 | -0.85% | -0.2% | -0.78%
55 | Nc1ncnc2cc(-c3cccc(NC(=O)Nc4ccccc4)c3)sc12 | 3.48% | 2.18% | -1.3%
56 | COCCNCc1cccc(-c2ccc(CNC3CCN(Cc4ccccc4)CC3)cc2)c1 | 1.41% | 3.3% | 4.63%
57 | Cc1cc([N+](=O)[O-])ccc1N1CCN(CCCCNC(=O)c2ccc(NC(=O)c3ccc(Cl)cc3)cc2)CC1 | 4.75% | 4.19% | 4.35%
58 | Cc1cccc2nc(-c3cccc(-c4cccc(C(=O)N5CCCCC5CN5CCC(O)C5)c4)c3)[nH]c12 (configuration not stated) | 0.56% | 0.67% | -1.67%
59 | O=C(Nc1ccc([N+](=O)[O-])cc1)c1nn(-c2ccccc2)cc1/N=C/c1cccc(O)c1 | -0.62% | -1.47% | -1.45%
60 | O=C(/C=C/c1ccc(Cl)c(Cl)c1)NC1CCN(Cc2ccc(O)cc2)CC1 | 1.47% | 0.53% | -3.54%
61 | COc1ccc(-c2cccc(NC(=O)c3cccc(C#N)c3)c2)cc1CNC(C)C | 9.6% | 8.42% | 5.03%
62 | Cc1cccc2nc(-c3ccc(-c4cccc(NC(=O)NCc5cccc(F)c5)c4)cc3)[nH]c12 | -0.32% | 0.88% | -1.06%
63 | O=C(Nc1ccccc1)N(Cc1cccc(-c2ccc(CNCc3ccc4c(c3)OCO4)cc2)c1)C1CCN(Cc2ccccc2)CC1 | 2.89% | 4.07% | 2.52%
64 | CC(CCCCCC(=O)Nc1ccc(CC(C)NCCc2cccc(Cl)c2)cc1)NCCc1cccc(Cl)c1 (configuration not stated) | 12.9% | 10.6% | 9.83%
65 | CC(C)(C)c1ccc(CNC(=O)COc2ccc(-c3nnc(-c4cccc([N+](=O)[O-])c4)o3)cc2[N+](=O)[O-])cc1 | -0.15% | -0.74% | -0.93%
66 | COc1ccc(Cl)cc1NC(=O)C(C)Nc1ccc(-c2ccccc2)cc1 (configuration not stated) | 2.84% | 2.75% | 5.12%
67 | CCN(CCCN1CCCCC1)c1cc(C)nc(Nc2ccc(C)cc2)n1 | 0% | 1.61% | 0.31%
68 | N#Cc1ccc(N2CCN(Cc3ccc(-c4ccc(-c5nc6cc(C(F)(F)F)ccc6[nH]5)cc4)cc3)CC2)nc1 | 2.63% | 4.69% | 1.55%
69 | COc1cc2nc(NCc3ccc(S(N)(=O)=O)cc3)nc(Nc3ccc(Oc4ccccc4)cc3)c2cc1OC | 4.15% | 4.39% | 3.67%
